Screening data (PubChem BioAssay)
A selection: hits, their analogues and other compounds. The true share with any hit is near 2.8%.
Pol beta inh – blocks human DNA polymerase beta activity. Potency, µM (titrated, usually from 114 µM), for the others: top-dose activity change, negative = inhibition, most hits filed as inhibitors. hit rate 1.3% among 340,000. P06746. Pol beta primer extension/strand displacement, fluorescence kinetic; note: potency is the fitted concentration of half-maximal effect; % is set by controls: 0 for no effect and ±100 for the full control effect
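Pol beta (10 nM) and compounds were preincubated 15 min at room temperature, then 50 nM substrate (final) started primer extension/strand displacement. Reads were taken at 0 and 10 min; concentration-response data were fitted to a four-parameter Hill equation.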
WRN helicase inh – WRN helicase (human) inhibition | hit rate 0.46% among 360,000 | Q14191 | WRN helicase unwinding, fluorescent forked duplex, kinetic | Potency, µM (series often up to 114 µM), for the others: at the highest dose activity change, negative = inhibition, usual class: inhibitors; note: potency is the fitted concentration of half-maximal effect; % is set by controls: 0 for no effect and ±100 for the full control effect; nearly all actives have a fitted effect of over 55% in size
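Primary qHTS, 1536-well format. 20 nM WRN + compound, 15 min RT; start with 100 nM forked fluorophore/quencher duplex, 2 mM ATP (final); kinetic read ex 525/em 598 nm.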
POLK inh – inhibitors of human DNA polymerase kappa. Q9UBT6. purified Pol kappa, fluorescent DNA synthesis assay, 10 min. Potency, µM (top dose mostly 107 µM), for the others: at the top dose activity, negative = inhibition, most hits filed as inhibitors. hit rate 0.53% among 400,000; note: potency is the fitted concentration of half-maximal effect; % is set by controls: 0 for no effect and ±100 for the full control effect
Target sequence (Q9UBT6 whole entry, looked up): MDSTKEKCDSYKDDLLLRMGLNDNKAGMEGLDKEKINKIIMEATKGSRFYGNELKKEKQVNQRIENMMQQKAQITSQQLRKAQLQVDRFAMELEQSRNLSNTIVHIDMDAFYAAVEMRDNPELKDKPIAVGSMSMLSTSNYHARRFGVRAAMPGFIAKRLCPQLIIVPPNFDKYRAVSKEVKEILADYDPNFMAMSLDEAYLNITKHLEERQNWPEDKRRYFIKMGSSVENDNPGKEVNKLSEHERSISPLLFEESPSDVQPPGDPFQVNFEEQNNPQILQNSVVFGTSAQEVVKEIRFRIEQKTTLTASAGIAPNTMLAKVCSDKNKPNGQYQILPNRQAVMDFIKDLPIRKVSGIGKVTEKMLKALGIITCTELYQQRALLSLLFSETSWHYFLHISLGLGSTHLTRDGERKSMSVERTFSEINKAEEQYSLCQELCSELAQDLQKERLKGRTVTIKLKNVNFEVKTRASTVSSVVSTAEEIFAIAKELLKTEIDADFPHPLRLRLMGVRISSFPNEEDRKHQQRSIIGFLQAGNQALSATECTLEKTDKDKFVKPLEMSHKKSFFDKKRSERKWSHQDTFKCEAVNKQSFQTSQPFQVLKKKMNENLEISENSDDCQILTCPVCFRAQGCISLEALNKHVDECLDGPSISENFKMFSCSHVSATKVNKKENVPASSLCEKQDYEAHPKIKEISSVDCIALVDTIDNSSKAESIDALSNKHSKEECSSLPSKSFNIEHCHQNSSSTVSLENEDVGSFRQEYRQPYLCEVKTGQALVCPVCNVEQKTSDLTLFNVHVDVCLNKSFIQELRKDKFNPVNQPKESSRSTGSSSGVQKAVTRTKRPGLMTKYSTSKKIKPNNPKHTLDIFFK
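Enzyme at 10 nM met test compounds for 15 min at room temperature. Substrate addition (50 nM final) began the reaction, which was monitored by fluorescence at 0 and 10 min.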
Pol iota inh – inhibitors of human DNA polymerase iota; Potency, µM (top dose mostly 115 µM), for inactives: at the top dose activity, negative = inhibition, hits mostly inhibitors; Pol iota fluorescent replication assay, 10 min; AID 588590; hit rate 1% among 390,000; note: potency is the fitted concentration of half-maximal effect
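Fluorescent replication assay read twice, at 0 min and 10 min after adding 50 nM (final) substrate. Enzyme (10 nM) and compounds were first incubated 15 min at room temperature; enzyme-free buffer wells were negative controls.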
Pol eta inh – inhibitors of human DNA polymerase eta; recombinant Pol eta, fluorescent DNA replication assay; Potency, µM (titrated, usually from 114 µM), without a hit: top-dose activity change, negative = inhibition, usual class: inhibitors; AID 588591; Q9Y253; hit rate 1.2% among 390,000; note: potency is the fitted concentration of half-maximal effect; % is set by controls: 0 for no effect and ±100 for the full control effect
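Fluorescent replication assay: 50 nM final substrate added after a 15 min room-temperature compound preincubation with 10 nM enzyme. Signal taken at 0 min and again at 10 min.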
PI5P4Ka inh – PI5P4K alpha (human) kinase inhibition | hit rate 1.2% among 330,000 | AID 652105 | max response, % | PI5P4Kalpha enzyme, ADP-Glo luminescence, 60 min; stronger effect = lower value | P48426; active = max response of -50% or lower; inconclusive = between -30% and -50%; inactive = -30% or higher; note: value at the top dose of about 77 µM; % is set by controls: 0 for no effect and ±100 for the full control effect
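Single end-point luminescence (ADP-Glo) quantified ADP from PI5P4Kalpha turnover; ATP 5 microM final, 1 h at RT, 0.1% CHAPS and 0.28 mM EGTA in HEPES pH 7.4.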
Starred values were filed as active, the others as inactive; ! = not active in a repeat; [ ] = remark or other dose. Unless noted, calls come from the whole dose curve; as a rule, active = well fitted curve in the direction sought with a large enough effect; inconclusive = small, poorly fitted or top-dose-only effect, or another doubt; inactive = no such curve, though single readings can be large; an effect the other way counts as inactive or inconclusive.

What do the screens show for `N#Cc1c(-c2ccccc2)[nH]c(=O)[nH]c1=O`?
Pol beta inh: 0%; WRN helicase inh: -1%; POLK inh: -15%; Pol iota inh: 25%; Pol eta inh: 3%; PI5P4Ka inh: -92*

How did CNc1cccccc1=S do in these assays?
Pol beta inh: 16µM*; WRN helicase inh: -12%[11.6 µM]; POLK inh: 79µM*; Pol iota inh: 10µM*; Pol eta inh: inconclusive; PI5P4Ka inh: inconclusive

Results for Cc1ccc(-n2c(CNc3ccc(F)cc3)nnc2SCC(N)=O)cc1 ?
Pol beta inh: 28%; WRN helicase inh: 3%; POLK inh: 4%; Pol iota inh: 14%; Pol eta inh: -12%; PI5P4Ka inh: 0

Results for O=C(NCCN1C(=O)S/C(=C/c2cccnc2)C1=O)C1=NN(c2ccccc2)C(=O)CC1 ?
WRN helicase inh: -3%; POLK inh: -14%; Pol iota inh: -30%; Pol eta inh: -25%; PI5P4Ka inh: -9

How did N#C/C(=C\c1ccc(OCc2ccc(C(=O)O)cc2)cc1)C(=O)N1CCOCC1 do in these assays?
Pol beta inh: 13%; WRN helicase inh: -25%; POLK inh: -28%; Pol iota inh: inconclusive; Pol eta inh: 28µM*; PI5P4Ka inh: -23

Results for CCn1c2ccccc2c2cc(/C=N/NC(=O)c3ccncc3)ccc21 ?
Pol beta inh: 16µM*; WRN helicase inh: -7%; POLK inh: -29%; Pol iota inh: 74%; Pol eta inh: inconclusive; PI5P4Ka inh: -10

What do the screens show for `Cc1nn(CC(=O)NCCCc2ccccc2)c(=O)c2cccn12`?
Pol beta inh: 4%; WRN helicase inh: 0%; POLK inh: 5%; Pol iota inh: 12%; Pol eta inh: -9%; PI5P4Ka inh: -2

Results for CCc1ccc(N2C(=O)CC(N(CC3CCCO3)C(=O)/C=C/C(=O)O)C2=O)cc1 (stereo unspecified) ?
Pol beta inh: 45µM*; WRN helicase inh: -10%; POLK inh: -15%; Pol iota inh: -3%; Pol eta inh: inconclusive; PI5P4Ka inh: 0

What do the screens show for `O=C(Nc1ncnc2sc3c(c12)CCCC3)c1ccncc1`?
Pol beta inh: 8%; WRN helicase inh: 1%; POLK inh: 9%; Pol iota inh: 36%; Pol eta inh: -20%; PI5P4Ka inh: 0

What do the screens show for `N#Cc1cnc(SCC(=O)NNC(=O)COc2cccc3ccccc23)nc1N`?
Pol beta inh: 3%; WRN helicase inh: -14%[57.1 µM]; POLK inh: -15%; Pol iota inh: 15%; Pol eta inh: -4%; PI5P4Ka inh: 6

Results for C#CCOCCOCCOCCNc1nc(N2CCN(C(=O)CCCCCCCCCCNC(=O)[C@H]([C@@H](C)CC)n3cc(CCCCN=C(N)N)nn3)CC2)nc(N2CCN(C(=O)CCCCCCCCCCNC(=O)[C@H](CCCCN)n3cc(C)nn3)CC2)n1 ?
WRN helicase inh: 28µM*; POLK inh: -10%; Pol iota inh: inconclusive; Pol eta inh: inconclusive; PI5P4Ka inh: -89*

Results for Cc1cc(C(=O)Nc2sc3c(c2C#N)CCC3)no1 ?
Pol beta inh: inconclusive; WRN helicase inh: -2%[11.6 µM]; POLK inh: -42%; Pol iota inh: inconclusive; Pol eta inh: 79µM*

Results for COC(=O)c1cc2c(s1)-c1ccccc1OC2 ?
Pol beta inh: 11%; WRN helicase inh: 10%; POLK inh: -13%[60.1 µM]; Pol iota inh: 2%; Pol eta inh: -21%; PI5P4Ka inh: 5

How did CCn1c(SCC(=O)NCc2cccs2)nnc1-c1cccs1 do in these assays?
Pol beta inh: -7%; WRN helicase inh: -4%; POLK inh: -5%; Pol iota inh: 8%; Pol eta inh: -5%

How did N#CCc1nc2ccc(S(=O)(=O)N3CCOCC3)cc2s1 do in these assays?
Pol beta inh: 1%; WRN helicase inh: -19%; POLK inh: -17%; Pol iota inh: inconclusive; Pol eta inh: -7%; PI5P4Ka inh: -64*

Results for O=c1cc2nc(-c3cccs3)nc(SCCOc3ccc(Cl)cc3)n2[nH]1 ?
Pol beta inh: inconclusive; POLK inh: -26%; Pol iota inh: inconclusive; Pol eta inh: 9%

How did CCNC(=O)c1ccc(CSc2ccc(Cl)cc2)cc1 do in these assays?
Pol beta inh: 19%; WRN helicase inh: 1%; POLK inh: 4%; Pol iota inh: 79µM*; Pol eta inh: -2%; PI5P4Ka inh: -1

Results for CCS(=O)(=O)c1ccc(C=NNc2nc3ccccc3o2)cc1 ?
WRN helicase inh: -12%; POLK inh: -9%; Pol iota inh: 8%; Pol eta inh: -8%; PI5P4Ka inh: -5

Results for CCOC(=O)C1=C(C)S/C(=C\N(C)C)C1=O ?
Pol beta inh: inconclusive; WRN helicase inh: -17%; POLK inh: inconclusive; Pol iota inh: 25µM*; Pol eta inh: inconclusive; PI5P4Ka inh: 7

How did CSCCC(NS(=O)(=O)c1ccc(C)cc1)C(=O)NCC(C)(C)N1CCOCC1 (stereo unspecified) do in these assays?
WRN helicase inh: -1%; POLK inh: 3%; Pol iota inh: 28%; Pol eta inh: -13%; PI5P4Ka inh: 7

How did COc1cc(OC)c2c(-c3ccccc3)cc(=O)oc2c1C(CC(=O)N1CCN(c2ccccc2)CC1)c1ccc2c(c1)OCO2 (stereo unspecified) do in these assays?
Pol beta inh: 50µM*

How did CCc1ccccc1N1CC(C(=O)Nc2cc(S(=O)(=O)N3CCCC3)ccc2Cl)CC1=O (stereo unspecified) do in these assays?
WRN helicase inh: -34%; POLK inh: inconclusive; Pol iota inh: 50µM*; Pol eta inh: 16µM*; PI5P4Ka inh: inconclusive

How did COc1ccc(C(=O)COc2ncnc3cc(Cl)ccc23)cc1 do in these assays?
Pol beta inh: 15%; WRN helicase inh: 1%; POLK inh: 11%; Pol iota inh: 4%; Pol eta inh: -10%; PI5P4Ka inh: -1

What do the screens show for `CCOC(=O)C1=C(N)n2c(s/c(=C/c3ccco3)c2=O)=C(C(=O)OC)C1c1ccco1` (stereo unspecified)?
Pol beta inh: 28µM*; WRN helicase inh: -24%; POLK inh: inconclusive; Pol iota inh: inconclusive; Pol eta inh: inconclusive; PI5P4Ka inh: -26

What do the screens show for `CCCCC1(C)OC(=O)C(=Cc2ccc(N(CC)CC)cc2)C(=O)O1` (stereo unspecified)?
Pol beta inh: 6%; WRN helicase inh: inconclusive; POLK inh: -21%; Pol iota inh: inconclusive; Pol eta inh: -14%; PI5P4Ka inh: 5

How did O=C(NNC(=O)c1ccc2ccccc2c1)Nc1ccc(F)cc1 do in these assays?
Pol beta inh: 45µM*; WRN helicase inh: 2%; POLK inh: -3%; Pol iota inh: inconclusive; Pol eta inh: -15%; PI5P4Ka inh: 0

Results for Cc1[nH]c(C)c(S(=O)(=O)NCc2ccc(Cl)cc2)c1C(=O)N1CCCC1 ?
Pol beta inh: 8%; WRN helicase inh: 4%; POLK inh: 9%; Pol iota inh: 7%; Pol eta inh: -17%; PI5P4Ka inh: 1

How did Cc1c(F)cccc1NC(=O)c1ccc2c(c1)CCN2S(C)(=O)=O do in these assays?
Pol beta inh: 4%; WRN helicase inh: 7%; POLK inh: -8%; Pol iota inh: 1%; Pol eta inh: -8%; PI5P4Ka inh: 4
